This note sets out measurements from PubChem BioAssay.

Activity calls are given as the source filed them.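 How the source made its calls, unless noted: active means compounds that lower survival of HCT116 colon cancer cells in the luminescence readout, no numeric limit stated; inactive means the rest.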

Assay [1] in a line: Wnt pathway potentiators raising nuclear beta-catenin – imaging, WNT3A-conditioned medium, mouse C2C12, NPC library, primary screen (AID 1117326; in the data active means nuclear beta-catenin stimulation mostly above about 4.2%, no sharp cut-off; inactive means mostly below about 10%; further: reference of the scale not given here). Particulars: stronger effect = higher value.
Assay [2] can be described thus: stimulators of insulin release from INS-1E, primary screen, cell-based, 5 mM glucose, NPC library (AID 1117329;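 active means compound raises insulin release from rat beta cells at 5 mM glucose, no numeric limit stated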; further: reference of the scale not given here). Conditions: rat INS-1E insulin secretion, at 10 µM, stronger effect = higher value.
Assay [3] in a line: growth inhibition of GSK3B-pretreated HCT116 cells – cell-based, CellTiter-Glo, 0.2 to 20 µM (AID 1117336;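 active means compounds lowering colon cancer cell viability after pretreatment blocking the GSK3B kinase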). Conditions: HCT116 viability after GSK3B inhibitor, at 20 µM, stronger effect = higher value. In general terms: In ATP-based viability assays light output follows the ATP content of the culture.
A short description of assay [4]: inhibition of endothelial tube formation, primary screen, imaging, VEGF stimulated, CD31 staining, tube area, NPC library (AID 1117340;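 active means compound that reduces growth-factor-driven endothelial tube area in a mixed cell culture, no cutoff stated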). Particulars: VEGF-stimulated ADSC/ECFC co-culture, at 10 µM, stronger effect = higher value.
The nature of assay [5]: GLP1 release stimulators, primary, NCI-H716, NPC library (AID 1117341;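 active means compound raises GLP1 secretion from the human gut endocrine cells, with no numeric limit stated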; further: reference of the scale not given here). Particulars: NCI-H716 cells, at 10 µM, stronger effect = higher value.
A short description of assay [6]: HCT116 colon cancer cell growth inhibition, primary screen, CellTiter-Glo luminescence, NPC library (AID 1117342). Conditions: at 20 µM (top of the series).
The nature of assay [7]: reduced SW480 viability measured with CellTiter-Glo, NPC library, primary (AID 1117343;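 active means compounds that lower viability of the colon cancer cells in the luminescence readout, with no numeric limit stated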). Particulars: CellTiter-Glo luminescence; at 20 µM (top of the series).
Assay [8] in a line: NPC library primary testing for decreased DLD-1 cell viability via CellTiter-Glo (AID 1117346;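 active means compounds that lower survival of DLD-1 colon cancer cells in the luminescence readout, no cutoff given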). Conditions: DLD-1 viability, CellTiter-Glo luminescence; at 20 µM (top of the series).

For `CC1CN(c2cc3c(cc2F)c(=O)c(C(=O)O)cn3-c2ccc(F)cc2F)CCN1` (centres undefined), the nuclear beta-catenin stimulation is -0.4% (inactive) in assay [1] (at 10 µM) and 0% in assay [1] (stimulation, at 2 µM). In assay [2], the insulin secretion stimulation was 2.1% (inactive). Besides, the viability decrease in assay [3] is 8.7% (inactive). In addition, in assay [4], the tube area decrease was 5.5% (inactive). Also, the GLP1 secretion stimulation in assay [5] was -0.9% (inactive). Also, the inhibition of viability in assay [6] was 10.7% (inactive). Moreover, the viability decrease (inhibition) in assay [7] is 16.6% (inactive); in assay [8] it was -0.2% (inactive).

With `CCCCC/C(C=O)=C\c1ccccc1`, the nuclear beta-catenin stimulation in assay [1] (at 10 µM) is 0.8% (inactive); in assay [1] (stimulation, at 2 µM), 4.5%. Also, the insulin secretion stimulation in assay [2] is 1% (inactive). Also, the viability decrease in assay [3] was -20.6% (inactive). The tube area decrease in assay [4] was 30.3% (inactive). The GLP1 secretion stimulation in assay [5] is 0.1% (inactive). Moreover, the inhibition of viability in assay [6] is 1.1% (inactive). The values for the viability decrease (inhibition) in assay [7] and in assay [8] were 12.8% (inactive) and -11.3% (inactive), respectively.

Take `Nc1ccc([N+](=O)[O-])c(C(F)(F)F)c1`: the nuclear beta-catenin stimulation in assay [1] (at 10 µM) is 0.5% (inactive); in assay [1] (stimulation, at 2 µM), -1%. Further, the insulin secretion stimulation in assay [2] is 0.2% (inactive). Moreover, the viability decrease in assay [3] was 13.2% (inactive). Also, the tube area decrease in assay [4] was 1.1% (inactive). The GLP1 secretion stimulation in assay [5] was -0.8% (inactive). For the same molecule, the inhibition of viability in assay [6] was 26.5% (inactive). The viability decrease (inhibition) was -16.7% (inactive) in assay [7] and 18.5% (inactive) in assay [8].

For the molecule `COc1ccc([C@@H]2Sc3ccccc3NC(=O)[C@@H]2O)cc1`, the nuclear beta-catenin stimulation was 7.8% (inactive) in assay [1] (at 10 µM) and 0.6% in assay [1] (stimulation, at 2 µM). In addition, the insulin secretion stimulation in assay [2] is 2.8% (inactive). Besides, the viability decrease in assay [3] is 77.6% (active). In addition, the tube area decrease in assay [4] was 57.7% (active). The GLP1 secretion stimulation in assay [5] is 2.6% (inactive). For the same molecule, in assay [6], the inhibition of viability was 96.6% (active). The viability decrease (inhibition) is 87.2% (active) in assay [7] and 67.4% (active) in assay [8].

For the molecule `CC(C)(C)NCC(O)COc1ccc(NC(=O)NC2CCCCC2)cc1` (centres undefined), the nuclear beta-catenin stimulation was 1.2% (inactive) in assay [1] (at 10 µM) and -0.1% in assay [1] (stimulation, at 2 µM). Moreover, the insulin secretion stimulation in assay [2] is 1.65% (inactive). In addition, the viability decrease in assay [3] was -5.2% (inactive). Moreover, the tube area decrease in assay [4] was 9.5% (inactive). Besides, in assay [5], the GLP1 secretion stimulation is 2% (inactive). The inhibition of viability in assay [6] is -0.2% (inactive). The viability decrease (inhibition) in assay [7] was -5.6% (inactive); in assay [8], -1.8% (inactive).

Regarding `CCCCCCCCCCOCC(O)CN` (centres undefined), the nuclear beta-catenin stimulation in assay [1] (at 10 µM) was 49.7% (active); in assay [1] (stimulation, at 2 µM) it was -0.2%. Besides, in assay [2], the insulin secretion stimulation is 4.5% (inactive). Further, the viability decrease in assay [3] was 91.1% (active). Moreover, the tube area decrease in assay [4] was 65% (active). Also, the GLP1 secretion stimulation in assay [5] was -3.3% (inactive). Moreover, the inhibition of viability in assay [6] is 84.7% (active). The viability decrease (inhibition) in assay [7] is 102% (active); in assay [8] it was 98.4% (active).

For `O=C(OCCN1CCOCC1)c1cccnc1Nc1cccc(C(F)(F)F)c1`, the nuclear beta-catenin stimulation in assay [1] (at 10 µM) was 1.2% (inactive); in assay [1] (stimulation, at 2 µM), -0.8%. The insulin secretion stimulation in assay [2] is -0.1% (inactive). Moreover, in assay [3], the viability decrease was 42% (inactive). Also, the tube area decrease in assay [4] was 8.9% (inactive). In addition, in assay [5], the GLP1 secretion stimulation was 3.6% (inactive). The inhibition of viability in assay [6] was 55.9% (active). For the same molecule, the figures for the viability decrease (inhibition) in assay [7] and in assay [8] were 62.3% (active) and 28.3% (inactive), respectively.

On to `O=C(CS)Nc1ccccc1`, for which the nuclear beta-catenin stimulation is 0.5% (inactive) in assay [1] (at 10 µM) and -0.2% in assay [1] (stimulation, at 2 µM). Besides, in assay [2], the insulin secretion stimulation is 6.4% (inactive). The viability decrease in assay [3] is -38.2% (inactive). Further, in assay [4], the tube area decrease is 4.3% (inactive). In assay [5], the GLP1 secretion stimulation was -2.3% (inactive). For the same molecule, in assay [6], the inhibition of viability was -19.3% (inactive). The viability decrease (inhibition) was -2.4% (inactive) in assay [7] and -12.9% (inactive) in assay [8].

As for `CCCCN(CCN(CCCC)C(=O)N1CCOCC1)C(=O)N1CCOCC1`, the nuclear beta-catenin stimulation in assay [1] (at 10 µM) is 1.4% (inactive); in assay [1] (stimulation, at 2 µM) it was 1%. Besides, the insulin secretion stimulation in assay [2] was 1.1% (inactive). Also, in assay [3], the viability decrease was -64.8% (inactive). Besides, the tube area decrease in assay [4] is 17.8% (inactive). The GLP1 secretion stimulation in assay [5] is 0.9% (inactive). In addition, the inhibition of viability in assay [6] is 25.7% (inactive). Also, the values for the viability decrease (inhibition) in assay [7] and in assay [8] were 2.8% (inactive) and 24.1% (inactive), respectively.

As to `O=P(O)(O)C(Sc1ccc(Cl)cc1)P(=O)(O)O`, the nuclear beta-catenin stimulation in assay [1] (at 10 µM) was 1.7% (inactive); in assay [1] (stimulation, at 2 µM), 1.6%. For the same molecule, the insulin secretion stimulation in assay [2] is 3.9% (inactive). In addition, the viability decrease in assay [3] is -2.7% (inactive). The tube area decrease in assay [4] was 1% (inactive). Also, the GLP1 secretion stimulation in assay [5] is -2.7% (inactive). Besides, the inhibition of viability in assay [6] is 4.3% (inactive). Moreover, the values for the viability decrease (inhibition) in assay [7] and in assay [8] were 2.6% (inactive) and 2% (inactive), respectively.

For the molecule `CN(C)CCN1CCN(c2cccc(Cl)c2)C1=O`, the nuclear beta-catenin stimulation in assay [1] (at 10 µM) was 0.8% (inactive); in assay [1] (stimulation, at 2 µM), 0.1%. Moreover, in assay [2], the insulin secretion stimulation is 2.6% (inactive). Besides, the viability decrease in assay [3] was 10.9% (inactive). For the same molecule, the tube area decrease in assay [4] was 8% (inactive). The GLP1 secretion stimulation in assay [5] was 4% (inactive). Also, the inhibition of viability in assay [6] is 50% (active). In addition, the figures for the viability decrease (inhibition) in assay [7] and in assay [8] were 7.4% (inactive) and -1.8% (inactive), respectively.

As for `O=C(O)Cc1csc(-c2ccc(Cl)cc2)n1`, the nuclear beta-catenin stimulation in assay [1] (at 10 µM) is -0.7% (inactive); in assay [1] (stimulation, at 2 µM), -0.2%. The insulin secretion stimulation in assay [2] was 0.4% (inactive). In addition, the viability decrease in assay [3] was -4.4% (inactive). Also, in assay [4], the tube area decrease was 0.8% (inactive). Also, the GLP1 secretion stimulation in assay [5] was -2.9% (inactive). For the same molecule, the inhibition of viability in assay [6] was -9.9% (inactive). The viability decrease (inhibition) is -3.2% (inactive) in assay [7] and -11% (inactive) in assay [8].

In the case of `NC(=S)N/N=C/c1cccnc1`, the nuclear beta-catenin stimulation in assay [1] (at 10 µM) is 0.4% (inactive); in assay [1] (stimulation, at 2 µM) it was 0.5%. Also, in assay [2], the insulin secretion stimulation is -0.8% (inactive). The viability decrease in assay [3] was 0.7% (inactive). Also, in assay [4], the tube area decrease is -13.5% (inactive). In assay [5], the GLP1 secretion stimulation is 1.9% (inactive). Moreover, the inhibition of viability in assay [6] was -8.9% (inactive). The viability decrease (inhibition) in assay [7] is 38.7% (inactive); in assay [8], 1.65% (inactive).

Regarding `O=C(CCOCCOCCOCCOCCC(=O)Nc1c(I)cc(I)c(C(=O)O)c1I)Nc1c(I)cc(I)c(C(=O)O)c1I`, the nuclear beta-catenin stimulation in assay [1] (at 10 µM) was -0.1% (inactive); in assay [1] (stimulation, at 2 µM) it was -1.6%. Besides, the insulin secretion stimulation in assay [2] was 0.1% (inactive). Also, the viability decrease in assay [3] is -4.7% (inactive). In assay [4], the tube area decrease was -12% (inactive). Besides, in assay [5], the GLP1 secretion stimulation is 0.3% (inactive). Besides, in assay [6], the inhibition of viability is -2.1% (inactive). Further, the viability decrease (inhibition) is -14.8% (inactive) in assay [7] and -2.6% (inactive) in assay [8].

Consider `O=S(=O)(O)CC(S)CS` (centres undefined), for which the nuclear beta-catenin stimulation in assay [1] (at 10 µM) is -1% (inactive); in assay [1] (stimulation, at 2 µM), -0.1%. The insulin secretion stimulation in assay [2] was -3.4% (inactive). In assay [3], the viability decrease is -25.4% (inactive). In addition, in assay [4], the tube area decrease is -1.9% (inactive). Moreover, the GLP1 secretion stimulation in assay [5] was -7% (inactive). In addition, in assay [6], the inhibition of viability is 4.3% (inactive). In addition, the figures for the viability decrease (inhibition) in assay [7] and in assay [8] were 3.8% (inactive) and -6.6% (inactive), respectively.

With `COc1cc2[nH]c(=O)[nH]c(=O)c2cc1OC`, the nuclear beta-catenin stimulation in assay [1] (at 10 µM) was 0.1% (inactive); in assay [1] (stimulation, at 2 µM), 1.1%. In addition, the insulin secretion stimulation in assay [2] is -1.8% (inactive). Besides, in assay [3], the viability decrease is 6.35% (inactive). For the same molecule, the tube area decrease in assay [4] was -8.3% (inactive). For the same molecule, the GLP1 secretion stimulation in assay [5] is 3.1% (inactive). In addition, the inhibition of viability in assay [6] was -1.4% (inactive). Besides, the viability decrease (inhibition) in assay [7] is 47.6% (inactive); in assay [8] it was 0.05% (inactive).
